Reference: PubChem BioAssay
Activity calls are given as the source filed them. Unless noted, no rule for the calls is given here.

Experiments:
[1] = Wnt pathway potentiators raising nuclear beta-catenin – imaging, WNT3A-conditioned medium, mouse C2C12, NPC library, primary screen (AID 1117326; in the data active = nuclear beta-catenin stimulation mostly above about 4.2%, no sharp cut-off; inactive = mostly below about 10%); details: stronger effect = higher value
[2] = stimulators of insulin release from INS-1E, primary screen, cell-based, 5 mM glucose, NPC library (AID 1117329;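 active = compound raises insulin release from rat beta cells at 5 mM glucose, no numeric limit stated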); details: rat INS-1E insulin secretion, at 10 µM, stronger effect = higher value
[3] = growth inhibition of GSK3B-pretreated HCT116 cells – cell-based, CellTiter-Glo, 0.2 to 20 µM (AID 1117336;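 active = compounds lowering colon cancer cell viability after pretreatment blocking the GSK3B kinase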); details: HCT116 viability after GSK3B inhibitor, at 20 µM, stronger effect = higher value
[4] = inhibition of endothelial tube formation, primary screen, imaging, VEGF stimulated, CD31 staining, tube area, NPC library (AID 1117340;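 active = compound that reduces growth-factor-driven endothelial tube area in a mixed cell culture, no cutoff stated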); details: VEGF-stimulated ADSC/ECFC co-culture, at 10 µM, stronger effect = higher value
[5] = GLP1 release stimulators, primary, NCI-H716, NPC library (AID 1117341;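 active = compound raises GLP1 secretion from the human gut endocrine cells, with no numeric limit stated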); details: NCI-H716 cells, at 10 µM, stronger effect = higher value
[6] = HCT116 colon cancer cell growth inhibition, primary screen, CellTiter-Glo luminescence, NPC library (AID 1117342;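 active = compounds that lower survival of HCT116 colon cancer cells in the luminescence readout, no numeric limit stated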); details: at 20 µM (top of the series)
[7] = reduced SW480 viability measured with CellTiter-Glo, NPC library, primary (AID 1117343;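 active = compounds that lower viability of the colon cancer cells in the luminescence readout, with no numeric limit stated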); details: CellTiter-Glo luminescence; at 20 µM (top of the series)
[8] = NPC library primary testing for decreased DLD-1 cell viability via CellTiter-Glo (AID 1117346;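 active = compounds that lower survival of DLD-1 colon cancer cells in the luminescence readout, no cutoff given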); details: DLD-1 viability, CellTiter-Glo luminescence; at 20 µM (top of the series)
[9] = liver-stage malaria parasite load reduction – cell-based, known kinase inhibitor set, luminescence, hepatoma host viability (AID 624392); details: Plasmodium liver stage in hepatoma cells, luciferase luminescence, concentration not given here; liver cell % of control: measured here: host liver cell viability; parasite % of control: stronger effect = lower value;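 also: infected cells incubated roughly two days before readout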
[10] = altered dexamethasone sensitivity, NF-kB reporter, cell-based, luciferase, IL-1B stimulus (AID 624486); details: IL-1B + dexamethasone, luminescence; percent of negative control (+Dex): actives lie on both sides, concentration not given here; z-score: measured here: IL-1B alone, no Dex;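 as to percent of negative control (+Dex): 100% = mean signal of vehicle control wells on the plate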
[11] = C. elegans survival during P. aeruginosa infection – whole organism (AID 651566);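 also: tested at 14 µM; sign flipped so higher z means a lower ratio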; details: C. elegans killed by P. aeruginosa, survival ratio
[12] = pro-inflammatory signaling induction in mouse macrophages – cell-based, murine, luminescence (AID 652131); details: murine macrophage pro-inflammatory reporter, stronger effect = higher value
[13] = target: Cellular tumor antigen p53 (Homo sapiens) (UniProt P04637); assay: GFP-p53 level modulators in HPV16+ cells – imaging, known kinase inhibitor set, EGFP/DsRed ratio (AID 1053116); details: GFP-p53 stability, stronger effect = higher value; EGFP object count: measured here: GFP-p53 positive objects count;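 also: cells exposed to compounds for 24 h at 37 °C before reading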
Sequence of Cellular tumor antigen p53 (Homo sapiens) (P04637 whole entry, looked up): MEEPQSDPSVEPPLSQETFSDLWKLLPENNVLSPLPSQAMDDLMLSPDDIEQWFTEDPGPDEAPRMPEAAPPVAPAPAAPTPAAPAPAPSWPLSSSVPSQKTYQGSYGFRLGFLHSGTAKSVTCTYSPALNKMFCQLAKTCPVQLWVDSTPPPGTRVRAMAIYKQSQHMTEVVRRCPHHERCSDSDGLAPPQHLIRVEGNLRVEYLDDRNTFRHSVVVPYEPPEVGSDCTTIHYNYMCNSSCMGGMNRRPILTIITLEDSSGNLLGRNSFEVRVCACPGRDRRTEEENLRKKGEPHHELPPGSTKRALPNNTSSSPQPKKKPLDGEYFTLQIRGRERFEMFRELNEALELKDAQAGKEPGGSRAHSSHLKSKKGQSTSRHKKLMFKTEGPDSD

[14] = inducers of IRF3 signaling, differentiated THP-1 – cell-based, PMA-stimulated THP-1, luminescence (AID 1053176); details: PMA-differentiated THP-1, IRF3 reporter luminescence; stronger effect = higher value
[15] = MELAS cybrid and Rieske KO viability enhancers – cell-based, MELAS cybrids, Rieske KO mouse fibroblasts, CellTiter-Glo, primary screen (AID 1508586;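 active = mean z-score across replicates of 1.96 or higher in either the MELAS or the Rieske mutant cell line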;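 also: z relative to plate mean and SD of compound and empty wells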); details: low glucose

O=c1oc2ccccc2c(O)c1C(CC(O)c1ccc(-c2ccc(Br)cc2)cc1)c1ccccc1 (configuration not stated)
active: viability decrease [3] 100% | GLP1 secretion stimulation [5] 23.9% | inhibition of viability [6] 101% | viability decrease (inhibition) [7] 122% | viability decrease (inhibition) [8] 103%
2.6%: nuclear beta-catenin stimulation ([1]; stimulation, at 2 µM)
inactive: nuclear beta-catenin stimulation ([1]; at 10 µM) 8.3% | insulin secretion stimulation [2] 3.6% | tube area decrease [4] 2.4%

C[C@]12CC[C@H]3[C@@H](CCC4=CC(=O)CC[C@@]43C)[C@@H]1CC[C@@H]2C(=O)O
0.3%: nuclear beta-catenin stimulation ([1]; stimulation, at 2 µM)
inactive: nuclear beta-catenin stimulation ([1]; at 10 µM) 0.7% | insulin secretion stimulation [2] 0.2% | viability decrease [3] 3.5% | tube area decrease [4] 8.1% | GLP1 secretion stimulation [5] -3.2% | inhibition of viability [6] 5.9% | viability decrease (inhibition) [7] -1.3% | viability decrease (inhibition) [8] 2.4%

CC(C)(C)c1cc(O)ccc1O
active: tube area decrease [4] 50.3%
2.2%: nuclear beta-catenin stimulation ([1]; stimulation, at 2 µM)
inactive: nuclear beta-catenin stimulation ([1]; at 10 µM) 2.1% | insulin secretion stimulation [2] 0% | viability decrease [3] 11.8% | GLP1 secretion stimulation [5] -1% | inhibition of viability [6] -45.9% | viability decrease (inhibition) [7] 17.3% | viability decrease (inhibition) [8] -12%

CC(Cc1ccc2c(c1)OCO2)NCC(O)c1ccc(O)c(O)c1 (configuration not stated)
-0.2%: nuclear beta-catenin stimulation ([1]; stimulation, at 2 µM)
inactive: nuclear beta-catenin stimulation ([1]; at 10 µM) 2.6% | insulin secretion stimulation [2] 2.9% | viability decrease [3] 38.3% | tube area decrease [4] 21.3% | GLP1 secretion stimulation [5] -2% | inhibition of viability [6] 25.8% | viability decrease (inhibition) [7] 40.4% | viability decrease (inhibition) [8] 14.6%

CNC(=O)Oc1cc(C)c(/C=C/c2cncc(C(=O)NC)c2)c(C)c1
111%: liver cell % of control [9]
inactive: parasite % of control [9] 110% | percent of negative control (+Dex) [10] 107% | z-score [11] -0.2 | z-score [12] -0.101 | EGFP/DsRed ratio [13] 0.0984 | fraction signal [14] -0.0105 | z-score ([15]; MELAS cybrid survival, CellTiter-Glo 48 h, stronger effect = higher value) -0.555
1: EGFP object count [13]
0.0985: z-score ([15]; Rieske KO mouse fibroblast survival, CellTiter-Glo 72 h)
1.96: z-score [10]

COc1ccc2c(C(=O)c3ccc(Cl)cc3)c(C)n(CC(=O)O)c2c1
-0.8%: nuclear beta-catenin stimulation ([1]; stimulation, at 2 µM)
inactive: nuclear beta-catenin stimulation ([1]; at 10 µM) -0.1% | insulin secretion stimulation [2] 1.05% | viability decrease [3] 13.7% | tube area decrease [4] -18.1% | GLP1 secretion stimulation [5] -0.1% | inhibition of viability [6] 8% | viability decrease (inhibition) [7] 22.3% | viability decrease (inhibition) [8] -3.8%

CCC1(c2ccccc2)CCC(=O)NC1=O (configuration not stated)
inactive: nuclear beta-catenin stimulation ([1]; at 10 µM) 0.3% | insulin secretion stimulation [2] -2.9% | viability decrease [3] -12.8% | tube area decrease [4] -0.6% | GLP1 secretion stimulation [5] 2.8% | inhibition of viability [6] -2.8% | viability decrease (inhibition) [7] 49.4% | viability decrease (inhibition) [8] 6.55%
0.1%: nuclear beta-catenin stimulation ([1]; stimulation, at 2 µM)

Cn1cc(C2=C(c3cn(CCCNC(N)=N[N+](=O)[O-])c4ccccc34)C(=O)NC2=O)c2ccccc21
-0.575: z-score [10]
106%: liver cell % of control [9]
inactive: parasite % of control [9] 62.5% | percent of negative control (+Dex) [10] 102% | EGFP/DsRed ratio [13] 0.0481 | fraction signal [14] 0.0015
2.5: EGFP object count [13]
